From PubChem BioAssay (EPA / NIEHS) come the findings set out here.

Values joined by “and” are separate entries in the source; they are usually repeats but may differ in a detail not shown here. Equal entries are not always repeated. Results filed as inconclusive are left out. Some compounds were tested as several samples or in several runs, with calls that do not always agree. Active and inactive are the calls of the source. How the source made its calls, unless noted: active means hit-call score of the fitted dose curve at least 0.9, where 1 is the maximum; inactive means score below 0.9.

In test [1] the target is human Retinoid X Receptor beta (RXRb), RXRB (gene 6257) (UniProt P28702). The test is described as follows: ATG_RXRb_TRANS: Attagene TRANS-FACTORIAL HepG2 Assay for human Retinoid X Receptor beta (RXRb) (AID 2283013; active means hit-call score of the fitted dose curve at least 0.9, where 1 is the maximum). Summed up: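 After a 24 h incubation with test chemical, transfected HepG2 cells carrying NR-Gal4 fusions and GAL4-UAS reporter transcription units yield RNA whose reporter cDNA is FAM-labelled, HpaI-cut and sized by capillary electrophoresis; increases over DMSO are scored.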

In test [2] the target is human Thyroid Receptor alpha (THRa1), THRA (gene 7067) (UniProt P10827). The test is described as follows: ATG_THRa1_TRANS: Attagene TRANS-FACTORIAL HepG2 Assay for human Thyroid Receptor alpha (THRa1) (AID 2283014; active means hit-call score of the fitted dose curve at least 0.9, where 1 is the maximum). In a few lines: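 HepG2 cells transiently transfected with chimeric NR-Gal4 and GAL4-UAS reporter units, dosed 24 h. Reporter mRNA quantified by RT-PCR, fluorescent labeling, HpaI digestion and capillary electrophoresis; gain-of-signal fit versus DMSO.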

In test [3] the target is human Vitamin D Receptor (VDR), VDR (gene 7421) (UniProt P11473). The test is described as follows: ATG_VDR_TRANS: Attagene TRANS-FACTORIAL HepG2 Assay for human Vitamin D Receptor (VDR) (AID 2283022; active means hit-call score of the fitted dose curve at least 0.9, where 1 is the maximum). Summed up:
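HepG2 cells were transiently transfected with GAL4-UAS reporter units and a chimeric VDR-Gal4 construct, then dosed for 24 hours. Reporter mRNA was quantified by RT-PCR, fluorescent labeling, HpaI digestion and capillary electrophoresis; gain of signal analysed vs DMSO.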

Read-out in test [4]: E-selectin (Homo sapiens) (UniProt P16581)
The test is described as follows: BSK_3C_Eselectin: BioMAP Diversity Plus: 3C Assay for Eselectin Biomarker Activity (AID 2283015).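 On outcome: cell surface E-selectin protein quantified by ELISA 24 h after dosing.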 To be noted: primary human endothelial cells (HUVEC); actives raise or lower the signal. Summed up: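 Primary human umbilical vein endothelial cells (3C system), read 24 h after compound addition; E-selectin measured by ELISA. Bidirectional curve fitting against DMSO baseline; cytotoxicity by parallel SRB total-protein staining.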

Read-out in test [5]: Interleukin-1 alpha (IL1a), IL1A (gene 3552)
Kind of test: BSK_BE3C_IL1a: BioMAP Diversity Plus: BE3C Assay for Interleukin-1 alpha (IL1a) Biomarker Activity (AID 2283016). The note with it: primary human bronchial epithelial cells; actives raise or lower the signal. Summed up:
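Measured in human lung primary bronchial epithelial cells: IL-1a by ELISA at 24 h after dosing, with bidirectional fitting against DMSO.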

Read-out in test [6]: Monocyte Chemoattractant Protein-1 (MCP1), CCL2 (gene 6347)
Kind of test: BSK_3C_MCP1: BioMAP Diversity Plus: 3C Assay for Monocyte Chemoattractant Protein-1 (MCP1) Biomarker Activity (AID 2283017). The note with it: primary human endothelial cells (HUVEC); actives raise or lower the signal. In a few lines: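 Human umbilical vein endothelial cells (3C system) exposed to chemicals for 24 h; MCP-1 quantified by ELISA against the DMSO baseline with bidirectional fitting, and parallel SRB staining used to assess cytotoxicity.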

Read-out in test [7]: Monocyte Chemoattractant Protein-1 (MCP1), CCL2 (gene 6347)
The test is described as follows: BSK_4H_MCP1: BioMAP Diversity Plus: 4H Assay for Monocyte Chemoattractant Protein-1 (MCP1) Biomarker Activity (AID 2283018). The note with it: primary human endothelial cells (HUVEC); actives raise or lower the signal. In a few lines:
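Primary human umbilical vein endothelium is exposed to chemical for 24 h before MCP-1 is assayed by ELISA. Concentration-response fitted bidirectionally relative to DMSO.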

Read-out in test [8]: Human Leukocyte Antigen - DR isotype (HLADR), HLA-DRA (gene 3122)
The test is described as follows: BSK_3C_HLADR: BioMAP Diversity Plus: 3C Assay for Human Leukocyte Antigen - DR isotype (HLADR) Biomarker Activity (AID 2283019).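 On outcome: ELISA of cell-surface HLA-DR on HUVEC 24 h after dosing.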 To be noted: primary human endothelial cells (HUVEC); actives raise or lower the signal. Summed up:
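HUVEC monoculture, HLA-DR measured by ELISA 24 h after chemical dosing. Fitted bidirectionally against DMSO baseline; parallel SRB staining assessed cytotoxicity, with 3C proliferation read by SRB at 48 h.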

Read-out in test [9]: Interleukin-8 (IL8), CXCL8 (gene 3576)
The test is described as follows: BSK_3C_IL8: BioMAP Diversity Plus: 3C Assay for Interleukin-8 (IL8) Biomarker Activity (AID 2283020). The note with it: primary human endothelial cells (HUVEC); actives raise or lower the signal. Summed up: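 Using DMSO-treated wells as the baseline, bidirectional curve fitting was applied to ELISA-measured IL-8 from human umbilical vein endothelial cultures sampled 24 h after compound addition.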

Read-out in test [10]: Monokine induced gamma interferon (MIG), CXCL9 (gene 4283)
Kind of test: BSK_3C_MIG: BioMAP Diversity Plus: 3C Assay for Monokine induced gamma interferon (MIG) Biomarker Activity (AID 2283021).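 On AC50: MIG protein level measured by immunoassay in the treated endothelial cultures.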 To be noted: primary human endothelial cells (HUVEC); actives raise or lower the signal. In a few lines:
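ELISA-measured MIG in dosed HUVEC 3C cultures at 24 h, analysed by bidirectional fitting with DMSO defining baseline activity.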

Test [11] is described as follows: BSK_3C_SRB: Viability Assessment in the BioMAP Diversity Plus: 3C Assay (AID 2283023).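 Further: fitted both ways against DMSO so a hit may be signal rise or drop.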 The note with it: primary human endothelial cells (HUVEC). Summed up:
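Human umbilical vein endothelial cells in the 3C system, treated 24 h. Total protein measured by 0.1% sulforhodamine B staining after 10% TCA fixation, read at 560 nm; bidirectional fit versus DMSO.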

Read-out in test [12]: Matrix Metallopeptidase 1 (MMP1), MMP1 (gene 4312)
Kind of test: BSK_BE3C_MMP1: BioMAP Diversity Plus: BE3C Assay for Matrix Metallopeptidase 1 (MMP1) Biomarker Activity (AID 2283024). The note with it: primary human bronchial epithelial cells; actives raise or lower the signal. In a few lines: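 In this multiplexed primary-cell system, human bronchial epithelium received chemicals for 24 h before an ELISA for MMP1. Values reflect bidirectional fits normalised to the DMSO baseline.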

Read-out in test [13]: Pselectin, SELP (gene 6403)
Kind of test: BSK_4H_Pselectin: BioMAP Diversity Plus: 4H Assay for Pselectin Biomarker Activity (AID 2283026). The note with it: primary human endothelial cells (HUVEC); actives raise or lower the signal. Summed up:
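Bidirectional fits against DMSO gave the endpoint. Cells: primary human umbilical vein endothelium, chemical-treated for 24 h before ELISA detection of P-selectin.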

Test [14] can be described thus: BSK_BE3C_SRB: Viability Assessment in the BioMAP Diversity Plus: BE3C Assay (AID 2283028).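 On AC50: fitted both ways so AC50 may mark signal gain or loss versus DMSO.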 The note with it: primary human bronchial epithelial cells. In a few lines: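 Human bronchial epithelial primary cells in confluent culture, 24 h after chemical dosing; total protein by 0.1% SRB staining after 10% TCA fixation, read at 560 nm. Bidirectional fitting versus DMSO baseline.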

Read-out in test [15]: Thrombomodulin, THBD (gene 7056)
The test is described as follows: BSK_3C_Thrombomodulin: BioMAP Diversity Plus: 3C Assay for Thrombomodulin Biomarker Activity (AID 2283029). The note with it: primary human endothelial cells (HUVEC); actives raise or lower the signal. Summed up: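 In a multiplexed primary-cell system, human umbilical vein endothelium received chemical and was assayed 24 h later for thrombomodulin by ELISA. Parallel cultures were SRB-stained (0.1% SRB after 10% TCA fixation, read at 560 nm) to flag cytotoxicity.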

Read-out in test [16]: Urokinase-type plasminogen activator receptor (uPAR), PLAUR (gene 5329)
Kind of test: BSK_4H_uPAR: BioMAP Diversity Plus: 4H Assay for Urokinase-type plasminogen activator receptor (uPAR) Biomarker Activity (AID 2283030). To be noted: primary human endothelial cells (HUVEC); actives raise or lower the signal. In a few lines: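 Human umbilical vein endothelial cells in the 4H system, 24 h after chemical dosing. Cell-surface uPAR measured by ELISA, fitted in both directions versus DMSO; cytotoxicity checked by SRB total protein in parallel cultures.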

Read-out in test [17]: Vascular endothelial growth factor receptor 2 (Homo sapiens) (UniProt P35968)
The test is described as follows: BSK_4H_VEGFRII: BioMAP Diversity Plus: 4H Assay for Vascular endothelial growth factor receptor 2 (VEGFR2) Biomarker Activity (AID 2283031).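 On AC50: cell-surface VEGFR2 protein level quantified by ELISA.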 To be noted: primary human endothelial cells (HUVEC); actives raise or lower the signal. Summed up: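 Primary human umbilical vein endothelial cells (4H system), 24 h exposure; cell-surface VEGFR2 measured by ELISA. Bidirectional fitting versus DMSO; cytotoxicity checked in parallel by SRB total-protein staining.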

Read-out in test [18]: Human Leukocyte Antigen - DR isotype (HLADR), HLA-DRA (gene 3122)
Kind of test: BSK_BE3C_HLADR: BioMAP Diversity Plus: BE3C Assay for Human Leukocyte Antigen - DR isotype (HLADR) Biomarker Activity (AID 2283032). To be noted: primary human bronchial epithelial cells; actives raise or lower the signal. In a few lines: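 BioMAP BE3C format: human bronchial epithelium, 24 h compound treatment, ELISA detection of HLA-DR, with bidirectional analysis relative to DMSO.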

Test [19] can be described thus: BSK_3C_Vis: BioMAP Diversity Plus: 3C Assay for Morphology Visualization (AID 2283025).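 Further: light microscopy image of cell morphology used as background control; fitted both ways so gain or loss versus DMSO counts.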 To be noted: primary human endothelial cells (HUVEC). In a few lines:
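Light-microscopy morphology readout, 24 h exposure, human primary umbilical vein endothelium; analysed relative to DMSO with bidirectional fitting.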

The nature of test [20]: BSK_4H_SRB: Viability Assessment in the BioMAP Diversity Plus: 4H Assay (AID 2283027).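 Further: cells exposed to compound for 24 h before staining.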 The note with it: primary human endothelial cells (HUVEC). Summed up:
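Cytotoxicity readout: sulforhodamine B (0.1%) staining of total protein after 10% TCA fixation, measured at 560 nm in human umbilical vein endothelium at 24 h. DMSO set the baseline; fitting was bidirectional.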

Sequence of human Retinoid X Receptor beta (RXRb), RXRB (gene 6257) (P28702 whole entry, looked up, the tested form may be a part): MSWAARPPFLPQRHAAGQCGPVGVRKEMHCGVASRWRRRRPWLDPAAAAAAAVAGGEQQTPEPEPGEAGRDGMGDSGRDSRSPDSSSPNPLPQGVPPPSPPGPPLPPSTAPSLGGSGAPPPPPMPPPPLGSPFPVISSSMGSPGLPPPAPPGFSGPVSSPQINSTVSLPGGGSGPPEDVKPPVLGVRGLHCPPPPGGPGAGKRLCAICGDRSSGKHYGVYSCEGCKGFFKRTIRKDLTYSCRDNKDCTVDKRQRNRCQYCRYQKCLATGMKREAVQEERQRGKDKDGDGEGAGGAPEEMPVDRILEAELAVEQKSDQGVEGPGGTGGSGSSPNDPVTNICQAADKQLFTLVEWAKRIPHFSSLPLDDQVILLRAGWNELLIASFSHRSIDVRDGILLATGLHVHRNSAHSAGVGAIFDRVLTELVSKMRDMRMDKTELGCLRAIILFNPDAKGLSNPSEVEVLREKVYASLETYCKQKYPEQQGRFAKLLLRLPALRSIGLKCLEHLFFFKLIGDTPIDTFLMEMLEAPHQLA
Sequence of E-selectin (Homo sapiens) (P16581 whole entry, looked up): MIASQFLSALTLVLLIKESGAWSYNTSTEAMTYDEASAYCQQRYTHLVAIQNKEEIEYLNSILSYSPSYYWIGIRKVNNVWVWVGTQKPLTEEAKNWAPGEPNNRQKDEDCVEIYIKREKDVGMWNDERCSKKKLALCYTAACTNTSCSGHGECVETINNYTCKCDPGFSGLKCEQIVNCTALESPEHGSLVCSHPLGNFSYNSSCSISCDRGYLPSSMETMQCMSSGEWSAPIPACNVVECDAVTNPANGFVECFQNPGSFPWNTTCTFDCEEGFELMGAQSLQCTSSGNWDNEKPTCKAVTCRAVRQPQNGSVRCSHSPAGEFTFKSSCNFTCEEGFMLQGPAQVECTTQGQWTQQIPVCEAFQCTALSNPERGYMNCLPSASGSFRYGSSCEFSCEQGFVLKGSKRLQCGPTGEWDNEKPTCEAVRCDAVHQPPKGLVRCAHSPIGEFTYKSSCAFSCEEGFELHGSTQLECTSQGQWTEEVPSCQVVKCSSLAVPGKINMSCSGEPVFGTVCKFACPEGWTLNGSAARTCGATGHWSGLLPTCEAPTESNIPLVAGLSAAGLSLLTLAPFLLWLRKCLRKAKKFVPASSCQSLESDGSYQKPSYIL
Sequence of human Thyroid Receptor alpha (THRa1), THRA (gene 7067) (P10827 whole entry, looked up, the tested form may be a part): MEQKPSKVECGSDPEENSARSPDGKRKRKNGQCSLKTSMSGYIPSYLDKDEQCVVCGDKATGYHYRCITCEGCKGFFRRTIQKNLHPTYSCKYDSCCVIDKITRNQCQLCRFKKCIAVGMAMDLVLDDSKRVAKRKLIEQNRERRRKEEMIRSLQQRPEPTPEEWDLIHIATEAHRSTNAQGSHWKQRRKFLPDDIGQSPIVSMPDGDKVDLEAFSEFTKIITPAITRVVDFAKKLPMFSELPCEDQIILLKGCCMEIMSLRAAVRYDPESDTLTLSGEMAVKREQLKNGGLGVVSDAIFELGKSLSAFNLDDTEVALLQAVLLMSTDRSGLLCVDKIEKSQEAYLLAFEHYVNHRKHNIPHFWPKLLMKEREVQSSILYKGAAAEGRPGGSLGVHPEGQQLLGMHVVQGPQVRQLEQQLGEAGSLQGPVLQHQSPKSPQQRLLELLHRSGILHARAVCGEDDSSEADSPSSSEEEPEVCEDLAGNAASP
Sequence of human Vitamin D Receptor (VDR), VDR (gene 7421) (P11473 whole entry, looked up, the tested form may be a part): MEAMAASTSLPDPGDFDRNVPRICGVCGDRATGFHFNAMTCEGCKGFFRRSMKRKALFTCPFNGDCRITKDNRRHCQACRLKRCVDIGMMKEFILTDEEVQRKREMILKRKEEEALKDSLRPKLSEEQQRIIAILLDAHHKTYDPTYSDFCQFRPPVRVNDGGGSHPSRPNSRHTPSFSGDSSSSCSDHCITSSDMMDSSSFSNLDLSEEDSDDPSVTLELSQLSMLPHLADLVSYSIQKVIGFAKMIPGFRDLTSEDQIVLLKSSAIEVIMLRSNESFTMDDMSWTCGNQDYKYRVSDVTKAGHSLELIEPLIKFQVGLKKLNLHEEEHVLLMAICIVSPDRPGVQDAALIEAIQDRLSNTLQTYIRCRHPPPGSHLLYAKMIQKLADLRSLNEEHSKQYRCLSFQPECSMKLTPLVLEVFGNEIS

For `Cc1cc(=O)oc2cc(O)ccc12`, the outcome in [1], in test [2] and in [3] was inactive.
Consider `CC(C)[C@@H]1CC[C@@H](C)C[C@H]1O`, for which the compound was called inactive in [1], in [2] and in test [3].
For the compound `O=C(CC(=O)C(F)(F)C(F)(F)C(F)(F)F)c1cccs1`, the compound was called inactive in test [1], in [2], in test [3], in test [15] and in test [17]. Also, the AC50 in test [4] was 51.4 µM (active) and 52.5 µM (active); in test [5] it was 29.5 µM (active) and 28.9 µM (active); in test [6], 40 µM (active) and 41.2 µM (active); in test [7], 23.5 µM (active) and 29.1 µM (active); in test [8], 24.1 µM (active) and 24.6 µM (active); in test [9], 15.8 µM (active) and 17.3 µM (active). Besides, the AC50 in [10] was 51.9 µM (active) and 52.2 µM (active); in test [11], 24.1 µM (active) and 43.7 µM (active); in test [12] it was 43.6 µM (active) and 45.2 µM (active); in [13] it was 19.1 µM (active) and 20.2 µM (active); in test [14], 30 µM (active) and 37.9 µM (active); in [16] it was 49.1 µM (active) and 54.8 µM (active). Besides, the AC50 in test [17] was 8.16 µM (active); in test [18], 20.4 µM (active) and 23.8 µM (active).
On to `CCOC=C(C(=O)OCC)C(=O)OCC`, for which the result in test [1] and in test [3] was inactive.
Take `c1ccc(CNc2ncnc3c2ncn3C2CCCCO2)cc1` (centres undefined): the result in test [1] and in test [3] was inactive.
With `CCCCc1oc2ccccc2c1C(=O)c1cc(I)c(OCCN(CC)CC)c(I)c1`, the result in test [1] and in [15] was inactive. Also, the AC50 was 24.1 µM (active) in test [4]; 17.1 µM (active) in [5]; 21.6 µM (active) in test [6]; 15.1 µM (active) in [7]; 9.35 µM (active) in test [8]; 17.7 µM (active) in test [9]. Moreover, the AC50 was 25.7 µM (active) in test [10]; 47.5 µM (active) in test [3]; 8.48 µM (active) in [11]; 25 µM (active) in test [12]; 9.65 µM (active) in test [19]; 9.72 µM (active) in [13]. Besides, the AC50 in test [14] is 25.4 µM (active); in test [16], 15.1 µM (active); in [17], 21.2 µM (active); in test [18], 15.1 µM (active).
For `CCCCc1ccc2ccccc2c1S(=O)(=O)O`, the concentration at half-maximal activity (AC50) in test [1] was 77.1 µM (active). The compound was called inactive in test [3].
Turning to `CCN(CCC#N)c1ccccc1`, the compound was classed as inactive in test [1] and in test [3].
As to `Cc1ccc2ccc3ccc(C)cc3c2c1`, the AC50 in test [1] is 12.9 µM (active). In addition, the call in test [3] was inactive.
The corresponding values for `CCOC=O` are 6.71 µM (active) and “inactive”.
On to `C=CC(=O)OCC(CO)(COCC(COC(=O)C=C)(COC(=O)C=C)COC(=O)C=C)COC(=O)C=C`, for which the compound was classed as inactive in test [1] and in test [3].
Regarding `O=S(=O)(O)c1ccc2cc(O)ccc2c1`, the compound was classed as inactive in test [1], in test [2] and in test [3].
As for `Cc1cc(Cc2cc(C)cc(C(C)(C)C)c2O)c(O)c(C(C)(C)C)c1`, the result in [1], in [2] and in [3] was inactive.
Take `O=C(O)CCC(F)(F)C(F)(F)C(F)(F)C(F)(F)C(F)(F)F`: the compound was classed as inactive in test [1], in test [4], in [5], in test [6], in test [7] and in test [8]. Besides, the result in test [9], in test [10], in test [3], in [11], in test [12] and in test [13] was inactive. Moreover, the result in [20], in [14], in test [15], in test [16], in test [17] and in [18] was inactive.
In the case of `C=CC(=O)OCCC(F)(F)C(F)(F)C(F)(F)C(F)(F)C(F)(F)C(F)(F)F`, the compound was classed as inactive in [1], in [2] and in test [3].

In general, AC50 refers to the concentration giving half of the maximal activity seen.
